This note sets out measurements from publication PMC7862700, “An all-to-all approach to the identification of sequence-specific readers for epigenetic DNA modifications on cytosine”.

What all share (test): DAPPL (digital affinity profiling via proximity ligation, sequencing); 10 mM Tris-HCl pH 7.5, 50 mM NaCl, 1 mM DTT, 4% glycerol, room temperature, 30 min; GST-TFs on glutathione beads, 16-mer random dsDNA library, 0.1% formaldehyde crosslink after washing; high values mean tight binding
What all share (settings): protein: recombinant; tags: N-terminal GST; dsDNA, one strand shown

One assay deals with T1, FLI1 (Homo sapiens, UniProt Q01543 1-452).
T1 sequence: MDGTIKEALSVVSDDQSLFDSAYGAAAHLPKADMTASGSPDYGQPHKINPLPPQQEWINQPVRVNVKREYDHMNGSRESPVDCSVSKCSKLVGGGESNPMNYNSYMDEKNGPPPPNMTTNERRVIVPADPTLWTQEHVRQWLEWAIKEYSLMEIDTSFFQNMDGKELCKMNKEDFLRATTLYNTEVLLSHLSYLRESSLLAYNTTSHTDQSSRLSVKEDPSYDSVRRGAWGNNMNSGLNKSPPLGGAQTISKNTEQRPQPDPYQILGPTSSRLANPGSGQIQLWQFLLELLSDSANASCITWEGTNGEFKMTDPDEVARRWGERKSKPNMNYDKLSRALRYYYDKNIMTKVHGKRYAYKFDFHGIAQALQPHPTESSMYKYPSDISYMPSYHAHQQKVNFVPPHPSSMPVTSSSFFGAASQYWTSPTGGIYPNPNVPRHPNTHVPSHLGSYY
The essentials:
(§1)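 Pools of DNA-barcoded human transcription factors, expressed in yeast as GST fusions on glutathione beads and combined with a tag-only sample, were incubated with 200 nmole of a 16-mer random double-stranded DNA library. Incubation took 30 min at room temperature in Tris/NaCl/DTT/glycerol buffer and was followed by washing, 0.1% formaldehyde crosslinking, proximity ligation (BsaI/T4 ligase, 1 h, 37 °C), PCR amplification and sequencing on an Illumina NextSeq500. Binding signal is the ratio of a hexamer's read frequency for a factor to its frequency for the tag-only sample.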

In the next assay the target is T2, ELK1 (Homo sapiens, UniProt P19419 1-428).
T2 sequence: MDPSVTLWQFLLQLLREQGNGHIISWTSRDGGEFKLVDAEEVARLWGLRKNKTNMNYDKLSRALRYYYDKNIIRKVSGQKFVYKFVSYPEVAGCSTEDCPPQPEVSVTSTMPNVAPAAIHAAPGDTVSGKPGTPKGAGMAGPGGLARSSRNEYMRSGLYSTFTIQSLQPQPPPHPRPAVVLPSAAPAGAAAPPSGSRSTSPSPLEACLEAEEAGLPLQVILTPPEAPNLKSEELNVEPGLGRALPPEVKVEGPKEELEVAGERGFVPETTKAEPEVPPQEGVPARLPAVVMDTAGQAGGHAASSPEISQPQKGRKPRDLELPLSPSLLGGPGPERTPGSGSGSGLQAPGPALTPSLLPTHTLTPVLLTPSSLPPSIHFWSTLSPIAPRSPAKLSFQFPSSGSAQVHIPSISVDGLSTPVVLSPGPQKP
In outline: as §1

Another assay deals with T3, GABPA (Homo sapiens, UniProt Q06546 1-454).
T3 sequence: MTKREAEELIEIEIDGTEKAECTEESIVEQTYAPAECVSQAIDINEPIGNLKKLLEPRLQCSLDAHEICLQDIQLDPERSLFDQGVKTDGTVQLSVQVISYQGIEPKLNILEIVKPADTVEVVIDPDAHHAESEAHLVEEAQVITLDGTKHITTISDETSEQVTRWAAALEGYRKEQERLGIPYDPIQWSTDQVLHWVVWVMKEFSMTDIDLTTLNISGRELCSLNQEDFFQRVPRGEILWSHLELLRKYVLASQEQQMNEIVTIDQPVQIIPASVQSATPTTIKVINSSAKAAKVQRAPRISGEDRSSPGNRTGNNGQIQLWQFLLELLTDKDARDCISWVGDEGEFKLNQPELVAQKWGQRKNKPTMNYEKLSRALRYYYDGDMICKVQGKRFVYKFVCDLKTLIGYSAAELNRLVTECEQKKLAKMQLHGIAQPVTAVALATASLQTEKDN
The essentials:
as §1

A further assay has as its target T4, EHF (Homo sapiens, UniProt Q9NZC4 1-300).
T4 sequence: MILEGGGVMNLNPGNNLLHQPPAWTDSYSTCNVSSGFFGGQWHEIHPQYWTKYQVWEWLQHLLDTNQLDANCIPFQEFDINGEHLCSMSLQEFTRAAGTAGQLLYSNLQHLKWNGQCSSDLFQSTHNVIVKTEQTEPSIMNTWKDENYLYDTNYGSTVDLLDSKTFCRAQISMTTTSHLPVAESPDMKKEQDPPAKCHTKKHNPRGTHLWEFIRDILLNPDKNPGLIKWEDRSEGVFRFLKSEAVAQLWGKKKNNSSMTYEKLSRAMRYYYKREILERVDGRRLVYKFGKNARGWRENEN
The essentials:
as §1

The target of the next assay is SPI1 (Homo sapiens, UniProt P17947 1-270). The essentials:
as §1

The target in the next assay is SPIB (Homo sapiens, UniProt Q01892 1-262). In outline: as §1
In another assay the target is ETV5 (Homo sapiens, UniProt P41161 1-510). In outline:
as §1

A further assay deals with T5, SPIC (Homo sapiens, UniProt Q8N5J4 1-248).
T5 sequence: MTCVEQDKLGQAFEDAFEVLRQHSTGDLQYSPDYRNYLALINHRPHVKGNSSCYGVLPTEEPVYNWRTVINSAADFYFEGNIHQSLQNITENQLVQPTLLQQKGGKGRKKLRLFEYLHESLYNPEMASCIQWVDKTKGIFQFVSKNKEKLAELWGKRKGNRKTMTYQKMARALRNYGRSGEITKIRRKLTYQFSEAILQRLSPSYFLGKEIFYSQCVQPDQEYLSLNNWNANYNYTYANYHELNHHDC
In outline: as §1

The next assay addresses ELF4 (Homo sapiens, UniProt Q99607 1-663). The essentials: as §1
Another assay has as its target ETV1 (Homo sapiens, UniProt P50549 1-477). In outline: as §1
The next assay deals with T6, ERF (Homo sapiens, UniProt P50548 1-548).
T6 sequence: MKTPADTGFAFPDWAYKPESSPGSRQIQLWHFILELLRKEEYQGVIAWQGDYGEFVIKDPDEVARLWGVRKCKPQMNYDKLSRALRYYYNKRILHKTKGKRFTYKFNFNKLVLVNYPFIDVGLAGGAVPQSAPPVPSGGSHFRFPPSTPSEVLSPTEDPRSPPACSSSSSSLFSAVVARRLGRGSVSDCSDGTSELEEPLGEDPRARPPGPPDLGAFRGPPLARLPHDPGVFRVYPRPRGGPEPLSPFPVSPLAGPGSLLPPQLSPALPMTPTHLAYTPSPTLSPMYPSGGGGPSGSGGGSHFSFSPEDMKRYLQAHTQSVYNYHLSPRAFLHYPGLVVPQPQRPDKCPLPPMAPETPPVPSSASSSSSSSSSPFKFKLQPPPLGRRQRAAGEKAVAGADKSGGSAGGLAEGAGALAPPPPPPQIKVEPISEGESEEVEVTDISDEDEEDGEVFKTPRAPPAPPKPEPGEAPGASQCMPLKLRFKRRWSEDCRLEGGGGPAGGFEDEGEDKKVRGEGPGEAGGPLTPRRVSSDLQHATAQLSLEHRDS
In outline:
as §1

The target of the next assay is T7, ETV3L (Homo sapiens, UniProt Q6ZN32 1-361).
T7 sequence: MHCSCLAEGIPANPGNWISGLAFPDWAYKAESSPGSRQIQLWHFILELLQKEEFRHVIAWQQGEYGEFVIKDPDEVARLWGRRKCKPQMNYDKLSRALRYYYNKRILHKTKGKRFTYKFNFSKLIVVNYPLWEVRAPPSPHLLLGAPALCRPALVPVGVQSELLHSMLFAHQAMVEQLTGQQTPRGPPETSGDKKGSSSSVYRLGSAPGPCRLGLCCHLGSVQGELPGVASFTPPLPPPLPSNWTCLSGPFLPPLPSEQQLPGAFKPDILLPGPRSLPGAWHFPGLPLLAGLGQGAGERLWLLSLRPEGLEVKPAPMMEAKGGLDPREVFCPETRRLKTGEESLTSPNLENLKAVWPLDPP
The essentials:
as §1

A further assay has as its target T8, ETV3 (Homo sapiens, UniProt P41162-2 1-143).
T8 sequence: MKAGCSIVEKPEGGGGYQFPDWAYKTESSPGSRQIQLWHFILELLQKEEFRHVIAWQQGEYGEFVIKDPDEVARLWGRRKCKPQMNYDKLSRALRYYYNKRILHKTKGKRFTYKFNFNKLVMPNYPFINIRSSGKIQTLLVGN
In outline: as §1

For a further assay, the target named is ETV6 (Homo sapiens, UniProt P41212 1-452). In outline: as §1
ETV6, sequence (P41212 whole entry): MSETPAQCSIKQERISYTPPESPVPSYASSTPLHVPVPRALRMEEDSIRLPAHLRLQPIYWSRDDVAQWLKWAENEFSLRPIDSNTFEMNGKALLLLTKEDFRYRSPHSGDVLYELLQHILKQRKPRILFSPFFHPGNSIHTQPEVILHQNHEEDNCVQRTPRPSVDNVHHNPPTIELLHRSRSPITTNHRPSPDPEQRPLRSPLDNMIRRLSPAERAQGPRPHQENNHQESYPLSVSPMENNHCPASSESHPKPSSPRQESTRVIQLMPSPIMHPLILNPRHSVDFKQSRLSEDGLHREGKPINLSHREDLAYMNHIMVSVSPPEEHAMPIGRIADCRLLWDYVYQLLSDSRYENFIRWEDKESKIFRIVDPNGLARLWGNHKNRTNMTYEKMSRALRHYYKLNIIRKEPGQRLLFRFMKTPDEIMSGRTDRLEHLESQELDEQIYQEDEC

SPIB, sequence (Q01892 whole entry): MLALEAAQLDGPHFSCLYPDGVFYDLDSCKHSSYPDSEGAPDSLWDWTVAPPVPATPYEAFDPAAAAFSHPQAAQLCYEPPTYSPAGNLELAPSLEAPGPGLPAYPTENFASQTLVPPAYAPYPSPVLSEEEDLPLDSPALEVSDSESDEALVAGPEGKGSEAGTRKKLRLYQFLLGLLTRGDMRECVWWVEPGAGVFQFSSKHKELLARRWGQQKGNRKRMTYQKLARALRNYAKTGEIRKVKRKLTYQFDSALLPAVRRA
ELF4, sequence (Q99607 whole entry): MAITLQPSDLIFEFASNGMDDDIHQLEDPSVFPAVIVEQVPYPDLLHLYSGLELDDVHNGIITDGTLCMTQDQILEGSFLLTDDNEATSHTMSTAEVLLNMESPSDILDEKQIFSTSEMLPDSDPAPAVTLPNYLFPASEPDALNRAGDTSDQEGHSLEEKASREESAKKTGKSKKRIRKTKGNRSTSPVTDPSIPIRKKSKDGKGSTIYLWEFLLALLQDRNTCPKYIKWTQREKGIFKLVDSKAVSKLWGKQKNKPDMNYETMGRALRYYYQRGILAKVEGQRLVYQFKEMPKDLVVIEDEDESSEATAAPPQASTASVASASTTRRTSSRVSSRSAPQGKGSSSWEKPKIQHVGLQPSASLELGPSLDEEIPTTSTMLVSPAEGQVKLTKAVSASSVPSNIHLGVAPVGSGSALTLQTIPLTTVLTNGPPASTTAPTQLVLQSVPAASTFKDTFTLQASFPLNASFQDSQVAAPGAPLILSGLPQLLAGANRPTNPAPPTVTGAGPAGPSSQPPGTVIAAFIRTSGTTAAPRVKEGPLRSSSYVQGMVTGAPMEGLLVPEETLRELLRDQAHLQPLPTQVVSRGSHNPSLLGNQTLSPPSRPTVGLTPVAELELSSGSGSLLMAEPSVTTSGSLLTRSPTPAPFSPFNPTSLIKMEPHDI
ETV5, sequence (P41161 whole entry): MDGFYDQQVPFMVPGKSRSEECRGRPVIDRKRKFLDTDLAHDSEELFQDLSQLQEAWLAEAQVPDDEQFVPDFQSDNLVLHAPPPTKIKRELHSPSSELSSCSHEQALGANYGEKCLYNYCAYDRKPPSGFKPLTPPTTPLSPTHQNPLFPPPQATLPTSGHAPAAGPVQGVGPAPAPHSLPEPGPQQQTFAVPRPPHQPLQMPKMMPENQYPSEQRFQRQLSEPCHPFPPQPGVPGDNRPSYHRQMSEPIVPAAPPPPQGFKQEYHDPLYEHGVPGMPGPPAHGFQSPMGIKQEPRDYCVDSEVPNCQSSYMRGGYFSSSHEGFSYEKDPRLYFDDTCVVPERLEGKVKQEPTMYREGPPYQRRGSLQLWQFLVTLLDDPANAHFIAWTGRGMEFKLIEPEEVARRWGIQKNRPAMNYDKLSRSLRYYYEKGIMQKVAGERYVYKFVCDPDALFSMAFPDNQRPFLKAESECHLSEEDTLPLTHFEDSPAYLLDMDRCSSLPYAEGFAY
ETV1, sequence (P50549 whole entry): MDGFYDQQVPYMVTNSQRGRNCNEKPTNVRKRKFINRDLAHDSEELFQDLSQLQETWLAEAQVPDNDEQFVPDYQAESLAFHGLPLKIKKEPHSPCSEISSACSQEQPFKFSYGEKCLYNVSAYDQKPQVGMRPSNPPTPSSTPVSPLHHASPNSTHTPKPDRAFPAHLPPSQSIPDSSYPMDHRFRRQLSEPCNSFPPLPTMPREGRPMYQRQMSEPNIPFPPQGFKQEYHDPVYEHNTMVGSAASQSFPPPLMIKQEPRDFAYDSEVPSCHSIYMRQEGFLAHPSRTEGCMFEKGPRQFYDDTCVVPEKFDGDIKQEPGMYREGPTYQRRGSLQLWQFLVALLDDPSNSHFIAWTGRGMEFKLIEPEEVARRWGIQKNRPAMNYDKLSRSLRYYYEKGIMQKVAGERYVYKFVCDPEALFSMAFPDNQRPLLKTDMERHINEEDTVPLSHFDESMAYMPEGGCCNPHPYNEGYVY

In the case of GCGCGC, the binding signal in the assay with FLI1 is 1 fold enrichment (6-mer frequency, TF over GST control); in the assay with ELK1, 1.11 fold enrichment (6-mer frequency, TF over GST control); in the assay with GABPA, 1.05 fold enrichment (6-mer frequency, TF over GST control); with EHF, 1.06 fold enrichment (6-mer frequency, TF over GST control); in the assay with SPI1, 1.05 fold enrichment (6-mer frequency, TF over GST control); with SPIB it was 1.18 fold enrichment (6-mer frequency, TF over GST control). The binding signal with ETV5 is 1.08 fold enrichment (6-mer frequency, TF over GST control); with SPIC, 1.15 fold enrichment (6-mer frequency, TF over GST control); with ELF4, 1.08 fold enrichment (6-mer frequency, TF over GST control); in the assay with ETV1, 1.09 fold enrichment (6-mer frequency, TF over GST control); with ERF it was 1.22 fold enrichment (6-mer frequency, TF over GST control); in the assay with ETV3L it was 1 fold enrichment (6-mer frequency, TF over GST control). Besides, the binding signal with ETV3 is 1.02 fold enrichment (6-mer frequency, TF over GST control); with ETV6, 1.03 fold enrichment (6-mer frequency, TF over GST control).
